Assay results as given in publication PMC4336329 (PLoS ONE, 2015).
Out of some 310,000 compounds screened, about 14,000 (4.5%) showed an effect of 50% or more. The effect is printed as a negative number. The sample holds strong results, similar compounds and a random draw of the others, so the mix is not that of the screen.

These compounds were tested against human ether-à-go-go-related gene (hERG) potassium channel (human, UniProt Q12809) (assay: primary screen, population patch clamp on CHO cells stably expressing hERG; higher = less effect of the substance).
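Further: peak tail current of the secondary pulse compared with the same well before compound.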

human ether-à-go-go-related gene (hERG) potassium channel, sequence (Q12809 whole entry, looked up): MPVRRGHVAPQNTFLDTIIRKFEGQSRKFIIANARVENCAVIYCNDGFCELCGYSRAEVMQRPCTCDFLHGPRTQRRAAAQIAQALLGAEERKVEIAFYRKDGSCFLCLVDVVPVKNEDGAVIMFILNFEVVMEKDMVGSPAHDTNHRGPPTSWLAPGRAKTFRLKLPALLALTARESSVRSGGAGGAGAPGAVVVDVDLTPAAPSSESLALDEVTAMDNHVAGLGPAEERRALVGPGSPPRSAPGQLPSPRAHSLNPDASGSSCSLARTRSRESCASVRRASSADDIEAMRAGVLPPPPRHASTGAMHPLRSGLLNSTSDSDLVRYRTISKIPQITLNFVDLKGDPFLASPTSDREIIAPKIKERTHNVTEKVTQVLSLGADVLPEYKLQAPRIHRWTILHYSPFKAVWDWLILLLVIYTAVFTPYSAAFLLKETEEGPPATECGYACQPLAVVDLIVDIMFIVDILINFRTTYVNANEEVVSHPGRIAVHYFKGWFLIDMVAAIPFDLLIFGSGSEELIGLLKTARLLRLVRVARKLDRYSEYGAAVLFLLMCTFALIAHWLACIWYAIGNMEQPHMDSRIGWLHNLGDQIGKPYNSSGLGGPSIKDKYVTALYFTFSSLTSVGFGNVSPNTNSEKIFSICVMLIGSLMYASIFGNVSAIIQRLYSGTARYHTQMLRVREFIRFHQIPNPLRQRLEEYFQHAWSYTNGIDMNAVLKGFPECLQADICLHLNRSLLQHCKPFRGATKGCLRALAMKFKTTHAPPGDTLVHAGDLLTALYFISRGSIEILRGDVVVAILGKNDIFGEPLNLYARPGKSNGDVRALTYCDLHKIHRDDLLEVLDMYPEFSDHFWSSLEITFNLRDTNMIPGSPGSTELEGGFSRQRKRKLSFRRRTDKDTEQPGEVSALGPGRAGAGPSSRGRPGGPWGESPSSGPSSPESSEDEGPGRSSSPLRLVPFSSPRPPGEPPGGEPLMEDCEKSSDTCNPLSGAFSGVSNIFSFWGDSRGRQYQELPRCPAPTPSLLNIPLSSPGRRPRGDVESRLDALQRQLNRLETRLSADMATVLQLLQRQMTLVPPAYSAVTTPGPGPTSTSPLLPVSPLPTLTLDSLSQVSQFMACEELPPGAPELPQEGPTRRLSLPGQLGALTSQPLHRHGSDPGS

SMILES | hERG current change (%, negative = inhibition) at 10uM
O=C(Nc1cc2c(oc1=O)CCCC2=O)c1cccc(Cl)c1 | 4.61%
Cc1sc2ncnc(NCCN3CCOCC3)c2c1C.O=C(O)C(=O)O | -22.4%
COc1ccccc1C(C#N)N1N=C(C)CC1c1ccccc1 (stereo not drawn) | 1.69%
Fc1ccccc1CN(CCN1CCOCC1)C(=S)Nc1ccccc1Cl | -6.77%
COc1ccc(S(=O)(=O)N2CCN(CC(=O)Nc3ccccc3Cl)CC2)cc1 | -1.6%
Cc1cccc(N2CC(C(=O)Nc3nnc(SCC(=O)Nc4cc(C)on4)s3)CC2=O)c1 (stereo not drawn) | 23%
Cc1ccc(Nc2nc(NCCCN3CCOCC3)nc(N)c2[N+](=O)[O-])cc1C | -5.15%
COc1ccc(NS(=O)(=O)c2cccc(C(=O)N3CCCC3)c2)cc1 | 2.23%
Cc1c(NC(=S)NC(NC(=O)C(C)C)C(Cl)(Cl)Cl)c(=O)n(-c2ccccc2)n1C (stereo not drawn) | -1.45%
O=C1CCC(=O)N1CC(O)COc1ccccc1 (stereo not drawn) | 4.87%
O=C(NCc1ccco1)C1CCN(C(=O)c2cc3sccc3n2Cc2ccc(F)cc2)CC1 | -68.5%
CC1(/[N+]([O-])=C/c2ccccc2F)CCCCC1=O (stereo not drawn) | 25.2%
Clc1ccc(-c2noc(CN3CCOCC3)n2)cc1 | 4.83%
CCN(CC)CCN(C(=O)c1ccc(Br)s1)c1nc2cc3c(cc2s1)OCO3.Cl | -12%
Cc1ccccc1C(=O)c1cccn1CC(=O)NCCCN1CCc2ccccc2C1 | -78.6%
COc1ccc(CCC(=O)N(C)CC(=O)Nc2ccc(Cl)c(C(F)(F)F)c2)cc1 | 22.2%
Cc1ccc(OCC(=O)Nc2ccc(C)c(S(=O)(=O)N3CCCCC3)c2)c([N+](=O)[O-])n1 | -45.4%
Cn1c(CN2CCCCC2)nc2cc([N+](=O)[O-])ccc21 | -0.791%
CCOC(=O)c1cc(C(C)=O)c(=O)[nH]c1C | 12%
O=C(CCC1CCCN(C(=O)c2ccc3c(c2)OCO3)C1)NCc1ccc(F)c(F)c1 (stereo not drawn) | -8.73%
CCc1ccc(OCC(=O)N(C)C)c(Br)c1 | -7.33%
COCCNC(=O)c1cc(-c2ccc(OC)c(OC)c2)on1 | -1.95%

SMILES | hERG current change (%, negative = inhibition) at 10uM
O=C(Nc1ccc(F)cc1)c1oc2ccccc2c1NC(=O)C1CCCC1 | -4.15%
CCCSc1nnc(CNS(=O)(=O)c2ccc(C)cc2)n1C | 8.4%
COc1ccccc1NC(=O)COn1nnc2ccc(S(=O)(=O)N3CCOCC3)cc21 | 4.92%
CC(C)NS(=O)(=O)c1ccc(CCC(=O)N2CCc3ccccc3C2)cc1 | -11.9%
COc1cc(NC(=O)CN(C)S(=O)(=O)c2ccc(-c3ccc(=O)[nH]n3)s2)cc(OC)c1 | -5.53%
Cc1cc(CN(C)C(=O)c2ccc(OC3CCN(Cc4ccccn4)CC3)cc2)on1 | -37.7%
COc1ccc(O)c(CN2CCN(CCc3ccccc3)C(CCO)C2)c1 (stereo not drawn) | -54.6%
COc1ccccc1C(=O)N1CC(=O)Nc2ccc(C)cc2C1c1ccc(F)cc1 (stereo not drawn) | -38.6%
CN(CCCNC(=O)c1nn(C)c2c1CS(=O)(=O)c1ccccc1-2)Cc1ccccc1 | -46.9%
CC1=CC(=O)CC(C)(C)C1(O)/C=C/C(C)=C/C(=O)O (stereo not drawn) | 5.43%
COc1cc(CNn2cnnc2)ccc1OCC(=O)NC(C)(C)C | 1.29%
CCOC(=O)c1c(NC(=S)N2CCOCC2)sc2c1CCN(C(=O)OCC)C2 | -1.31%
CCOC(=O)C1(CCOc2ccccc2)CCN(Cc2cccs2)CC1 | -81.8%
Cc1ccc(CNC(=O)C2CCCN(c3nn4c(=O)cc(C)nc4s3)C2)cc1 (stereo not drawn) | -31.1%
CCN1CCN(C(=O)c2cc(-c3cccnc3)nc3ccc(Br)cc23)CC1 | -28.5%
O=C(O)CN1C(=O)/C(=C\c2cc([N+](=O)[O-])ccc2OCc2ccccc2Cl)SC1=S | 29.4%
Oc1ccccc1-c1nc(N2CCCC2)c2ccccc2n1 | -13.2%
CSCCC(NC(=O)c1ccccc1Cl)C(=O)N1CCCCCCC1 (stereo not drawn) | -6.4%
CN(C(=O)c1ccc(OC2CCN(CCc3ccccc3)CC2)cc1)C1CCOC1 (stereo not drawn) | -25.3%
CCN(CC)CCN(C(=O)c1ccc2c(c1)OCCO2)c1nc2cc(C)cc(C)c2s1.Cl | -69.9%
CCOC(=O)C1(P(=O)(c2ccc(Cl)cc2)c2ccc(Cl)cc2)CCC1 | -25.2%
CSc1nnc([C@@H](N)Cc2c[nH]c3ccccc23)o1.Cl | 30.1%

SMILES | hERG current change (%, negative = inhibition) at 10uM
Cc1ccccc1NC(=O)CNC(=O)Cc1cccc2ccccc12 | 1.16%
CCOC(=O)c1sc(NC(=O)c2ccc(S(=O)(=O)N3CCCCC3)cc2)nc1-c1ccccc1 | 18.1%
CCC(C)NC(=O)c1ccccc1NC(=O)/C(=C/c1ccc(OC)cc1)c1ccccc1 (stereo not drawn) | 3.99%
CCN(CC)CC(O)c1ccc(C2CCCC2)cc1.Cl (stereo not drawn) | -63%
Cc1ccc(CNC(=O)CC(C)S(=O)(=O)c2ccc3c(c2)NC(=O)CO3)cc1 (stereo not drawn) | -22.1%
Cc1cc(C)nc(/N=C(\N)Nc2ccc3c(c2)OCCO3)n1 | 6.67%
CC(OC(=O)c1ccccc1NCc1ccco1)C(=O)Nc1ncc(Cl)cc1Cl (stereo not drawn) | 2.95%
Br.O=[N+]([O-])c1ccc(CSC2=NCCN2)cc1 | -15.3%
COC1=CC(=O)OC12CCCCC2 | 8.91%
Nc1nc(NCc2ccccc2)n(-c2ccccc2)n1 | 14.9%
NCc1cccc(-n2cccn2)c1.O=C(O)CC(=O)O | -8.09%
COc1ccc(CCC(=O)Nc2ncc(C)s2)cc1OC | 16.2%
CC(NC(=O)COC(=O)c1cc([N+](=O)[O-])ccc1N1CCOCC1)c1ccc(F)cc1 (stereo not drawn) | -56.8%
COCCNc1cc(C)nc2ccccc12.Cl | -10.8%
CN(C)CCCN=Cc1c(O)n(CCc2ccc(F)cc2)c(=O)[nH]c1=O | 15.2%
Cc1ccccc1CSc1nnc(-c2ccccn2)n1C | -1.96%
Cc1ccc2nc(Cl)c(/C=N/NC(=O)[C@H]3C[C@@H]3c3ccccc3)cc2c1 | 19.5%
O=C(Nc1cccc(-n2cnnn2)c1)C1CCCN(Cc2cccc(C(F)(F)F)c2)C1 (stereo not drawn) | -59.8%
CCCCN(CC)CCCNC(=O)c1cc2c(=O)[nH]c3ccccc3c2s1 | -0.682%
O=C(NCc1cccnc1)/C(=C/c1ccc(-c2cccc(C(F)(F)F)c2)o1)NC(=O)c1ccccc1 | -74.1%
COc1cccc(NC(=O)C2CCN(C(=O)[C@@H]3Cc4ccccc4CN3)CC2)c1 | -48.1%
CCOC(=O)N1CCC(NC(=O)c2cccn3c(=O)c4cc(Br)ccc4nc23)CC1 | 3.69%

SMILES | hERG current change (%, negative = inhibition) at 10uM
CCOC(=O)c1c(NC(=O)C2COc3ccccc3O2)sc2c1CCN(Cc1ccccc1)C2.Cl (stereo not drawn) | 0.603%
CCC(C(=O)NC(C)(C)C)N(C(=O)Cn1nnc(-c2cccs2)n1)c1cnc2ccccc2c1 (stereo not drawn) | -13.3%
Cc1ccc(C2(C)NC(=O)N(CC(=O)NCc3ccccc3Cl)C2=O)cc1 (stereo not drawn) | 9.54%
COCC(C)OC(=O)c1c(N)n(CC(C)C)c2nc3ccccc3nc12 (stereo not drawn) | -67.8%
CCN1C[C@]2(COC)CC[C@H](OC)[C@@]34C1[C@]1(OCO[C@@]15C[C@H](OC)[C@H]1C[C@@H]3[C@@H]5[C@H]1OC)[C@@H](O)[C@H]24 | 10.5%
CCOc1ccc2[nH]c(=O)c(CN(CCOC)C(=O)N3CCOCC3)cc2c1 | 13.5%
O=C(OC(c1ccccc1)c1nccc2ccccc12)c1cc([N+](=O)[O-])cc([N+](=O)[O-])c1 (stereo not drawn) | 22.9%
COc1ccc(Cl)cc1NS(=O)(=O)N1CCOCC1 | 6.86%
Nc1nc(-c2ccc3c(c2)NC(=O)CO3)cs1 | 15.5%
Cn1nc(C(=O)Nc2ccccc2)c2c1-c1ccccc1S(=O)(=O)C2 | -0.138%
COCCN(Cc1ccccc1)C(=O)c1cccc(S(=O)(=O)N2CCN(c3ccc(F)cc3)CC2)c1 | -64.6%
O=C(c1ccco1)N1CCN(c2nc(C3CC3)nc3sc4c(c23)CCCC4)CC1 | -29.7%
CCc1nc(NCCN2CCOCC2)c(C#N)c2c1CCCC2 | -37.2%
CCN1C(=O)C2C(c3ccc(O)c(OC)c3)NC(C)(C(=O)OC)C2C1=O (stereo not drawn) | 12.1%
Br.N=c1n(CCN2CCOCC2)c2ccccc2n1CC(=O)c1cccc([N+](=O)[O-])c1 | -42.2%
O=[N+]([O-])c1ccccc1CSc1nnc2ccccn12 | -0.991%
O=C(CN1CCN(S(=O)(=O)c2ccc(Cl)cc2)CC1)NC1CC1 | 1.82%
Cc1cc(C)cc(-n2c(SC(C)C(=O)NCc3ccc4c(c3)OCO4)nc3ccccc3c2=O)c1 (stereo not drawn) | 11.3%
CCOc1ccc(CN2CCC(n3nccc3NC(=O)CCCc3ccccc3)CC2)cc1 | -78.2%
Cl.O=C(CN1CCC(NC(=O)c2ccccc2Cl)CC1)NCc1ccco1 | -2.98%
CCN1/C(=C/c2ccc3ccc(C)cc3[n+]2CC)Sc2ccccc21.[I-] | -81.1%
